# Measured values from PubChem BioAssay AID2284166 (EPA ToxCast).
# Records with an inconclusive call do not appear. Active and inactive are the calls of the source. Rule for the calls: active = hit-call score of the fitted dose curve at least 0.9, where 1 is the maximum; inactive = score below 0.9.
# Biological target: Neuropeptide Y receptor type 2 (Homo sapiens) (UniProt P49146)
# Test: ERF_FR_GPCR_hNPY2R: Eurofins (ERF) G Protein-Coupled Receptor (GPCR) Radioligand Binding LeadHunter Assay for human Neuropeptide Y Receptor Y2 Agoniam
# Procedure: ERF_FR_GPCR_hNPY2R is a biochemical, single-readout assay that uses extracted gene-proteins in a cell-free assay. Measurements were taken 1 hour after chemical dosing in a 96-well plate. See Y2 Human Neuropeptide Y GPCR Binding (Agonist Radioligand) Assay, Cerep.ERF_FR_GPCR_hNPY2R is an assay component calculated from the ERF_FR_GPCR_hNPY2R assay. It is designed to measure radioligand binding using a type of binding reporter as detected by scintillation counting with radiometry technology.Data from the assay component ERF_FR_GPCR_hNPY2R was analyzed at the assay endpoint, ERF_FR_GPCR_hNPY2R, in the positive analysis fitting direction relative to DMSO as the negative control and baseline of activity. Using a type of binding reporter, gain-of-signal activity can be used to understand changes in binding as they relate to gene NPY2R. To generalize the intended target to other relatable targets, this assay endpoint is annotated to the gpcr intended target family, where the subfamily is neuropeptide Y.
# Human cells are incubated for 60 minutes at 37 C with [125I]peptide YY ligand (0.015 nM) and NYP as control inhibitor. Test Sample Requirements: Minimum for 1) Screen: 60 ul of 10 mM stock -OR- 1 mg (pre-weighed) for 10 uM final testing. 2) Dose Response: 90 ul of 10 mM stock -OR- 1 mg (pre-weighed) for a top concentration at 10 uM.
# Chain of Neuropeptide Y receptor type 2 (Homo sapiens) (P49146 whole entry, looked up): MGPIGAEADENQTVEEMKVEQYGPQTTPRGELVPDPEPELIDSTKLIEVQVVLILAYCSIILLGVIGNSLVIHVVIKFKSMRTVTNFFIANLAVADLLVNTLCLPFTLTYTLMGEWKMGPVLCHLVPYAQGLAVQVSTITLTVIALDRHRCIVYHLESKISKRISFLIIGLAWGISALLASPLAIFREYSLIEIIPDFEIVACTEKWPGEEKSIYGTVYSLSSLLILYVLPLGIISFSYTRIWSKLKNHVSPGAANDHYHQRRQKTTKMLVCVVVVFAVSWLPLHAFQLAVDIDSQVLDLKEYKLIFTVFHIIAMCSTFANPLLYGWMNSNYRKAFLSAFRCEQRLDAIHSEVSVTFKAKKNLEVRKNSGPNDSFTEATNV
row,Structure (SMILES),outcome
1,O=C(/C=C/c1ccc(O)cc1)CC(=O)/C=C/c1ccc(O)cc1,inactive
